Only some compounds are listed: those with a hit (about 3% of all), similar ones and a draw of the others.
SENP8 block-1: SENP8 protease inhibitors, primary screen, biochemical, luminescence | Sentrin-specific protease 8 (Homo sapiens), Q96LD8 | inhibition, % at 10 µM | purified SENP8, Z-RLRGG-aminoluciferin cleavage | AID 2540, 2010 | hit rate 1.2% among 330,000; in the data active = inhibition above about 50%
SENP7 block: SENP7 protease inhibitors, primary screen, biochemical, luminescence, uHTS; Sentrin-specific protease 7 (Homo sapiens), Q9BQF6; recombinant SENP7, Z-RLRGG-aminoluciferin luminescence, 40 min; inhibition, % at 5 µM; hit rate 1.5% among 330,000; AID 434973, 2010;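 active = inhibition above about 50% at the single test dose, limit read from the data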;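 also: plate controls were DMSO with enzyme for no effect and no enzyme buffer wells for full effect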
PPC-1+TRAIL kill: compounds killing PPC-1 cancer cells with TRAIL present, primary screen, TRAIL potentiator project, ATPLite luminescence, uHTS | PPC-1 cells + TRAIL, ATPLite viability luminescence | cell killing (% activity), % at 4 µM or 5 µM | hit rate 0.41% among 220,000 | AID 1443, 2008;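 active = cell killing above 50% in the first pass at 4 µM, then a duplicate retest at 5 µM averaging 50% or more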;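 also: plate controls were cells with TRAIL plus DMSO for no effect and medium-only wells lacking cells for full effect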
TRAIL sens C8: viability loss with TRAIL in NB7+C8 cells, primary screen, TRAIL sensitizer project, cell-based, ATPlite luminescence. hit rate 1% among 360,000. inhibition (viability loss, TRAIL sensitization), % at 10 µM. AID 624354, 2012;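 active = compounds causing at least 50% loss of cell viability in the single-dose screen, relative to plate controls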
SENP8 block-2: human SENP8 protease inhibitors, primary screen, biochemical, fluorescence, Nedd8 protein substrate, uHTS. Sentrin-specific protease 8 (Homo sapiens), Q96LD8. recombinant SENP8. inhibition, % at 20 µM. hit rate 0.64% among 360,000. AID 602440, 2012; in the data active = inhibition mostly above about 40%, no sharp cut-off; inactive = mostly below about 27%
SENP6 block: SENP6 protease inhibitors, primary screen, biochemical, luminescence, uHTS; inhibition, % at 10 µM; hit rate 1.8% among 330,000; AID 2599, 2010; Recombinant SENP6 catalytic domain, aminoluciferin luminescence;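 active = inhibition above about 50% at the single tested dose, limit read from the data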;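 also: plate controls were DMSO wells with enzyme for no effect and DMSO wells lacking enzyme for full effect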
Target sequence (Q9GZR1 628-1112 limits assumed): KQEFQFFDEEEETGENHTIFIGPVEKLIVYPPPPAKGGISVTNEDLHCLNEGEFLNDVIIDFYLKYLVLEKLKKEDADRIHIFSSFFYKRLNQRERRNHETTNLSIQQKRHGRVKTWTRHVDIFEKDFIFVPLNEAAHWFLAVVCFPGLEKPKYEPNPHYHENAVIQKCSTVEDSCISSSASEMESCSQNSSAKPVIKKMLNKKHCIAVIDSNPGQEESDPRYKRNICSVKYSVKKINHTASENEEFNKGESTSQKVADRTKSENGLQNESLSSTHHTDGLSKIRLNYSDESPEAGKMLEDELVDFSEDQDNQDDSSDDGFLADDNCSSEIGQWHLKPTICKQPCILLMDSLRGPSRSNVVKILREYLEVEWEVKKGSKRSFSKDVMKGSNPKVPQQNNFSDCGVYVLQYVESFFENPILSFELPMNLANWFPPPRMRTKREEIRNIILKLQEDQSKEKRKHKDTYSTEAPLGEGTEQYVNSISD
SENP8 conf: SENP8 protease inhibitors, retest, confirmation, biochemical, luminescence, single concentration; shares compounds with SENP7 block; inhibition, % at 12.5 µM; Recombinant SENP8, Z-RLRGG-aminoluciferin luminescence, 60 min; AID 488912, 2010; hit rate 40% among 6,200;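 active = mean inhibition across replicates above about 50%, limit read from the data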
SENP6 confirm: SENP6 protease inhibitors, confirmation, biochemical, luminescence, single concentration. hit rate 58% among 6,200. recombinant SENP6, Z-RLRGG-aminoluciferin luminescence. shares compounds with SENP7 block. inhibition, % at 12.5 µM
SENP7 conf: SENP7 protease inhibitors, retest, confirmation, biochemical, luminescence, single concentration. shares compounds with SENP7 block. recombinant SENP7, Z-RLRGG-aminoluciferin luminescence, 40 min. inhibition, % at 12.5 µM. hit rate 69% among 6,200
Casp3 SENP sel: caspase-3 protease inhibitors, confirmation, selectivity assay for SENP inhibitor project, biochemical, single concentration; shares compounds with SENP7 block; purified caspase-3, Z-DEVD-aminoluciferin luminescence, 60 min; inhibition, % at 12.5 µM; hit rate 60% among 6,200; AID 488918, 2010;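 active = mean inhibition above about 50%, limit read from the data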;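 also: plate controls were enzyme with DMSO for no effect and wells without caspase-3 for full effect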
Luc interf: luminescence interference (SENP counter-screen); inhibition, % at 12.5 µM; hit rate 39% among 6,200; shares compounds with SENP7 block; Pre-incubated SENP8/Z-RLRGG-aminoluciferin, luciferase luminescence interference;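 active = mean inhibition above about 50% when retested at one dose, limit read from the data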;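 also: plate controls were DMSO wells with completed reaction for no effect and substrate without enzyme for full effect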
Starred values were filed as active, the others as inactive.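 The calls were made as follows, unless noted: active = mean inhibition above about 50% in the one-dose retest (limit read from the data); inactive = the rest.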

Results for Cc1nc(Cl)sc1C(=O)Nc1ccc2ccccc2c1 ?
SENP8 block-1: 20; SENP7 block: 29; PPC-1+TRAIL kill: 17; TRAIL sens C8: 4; SENP8 block-2: 9; SENP6 block: 55*; SENP8 conf: 36; SENP6 confirm: 32; SENP7 conf: 75*; Casp3 SENP sel: 34; Luc interf: 32

Results for CCCCNC(=O)c1c(N)n(Cc2ccc3c(c2)OCO3)c2nc3ccccc3nc12 ?
SENP8 block-1: 89*; SENP7 block: 62*; PPC-1+TRAIL kill: 18; TRAIL sens C8: 20; SENP8 block-2: -270; SENP6 block: 94*; SENP8 conf: -7; SENP6 confirm: 3; SENP7 conf: -2; Casp3 SENP sel: 5; Luc interf: 3

How did Cc1ccc(C)c(NC(=O)CCNC(=O)N2C[C@H]3C[C@@H](C2)c2cccc(=O)n2C3)c1 do in these assays?
SENP8 block-1: -1; SENP7 block: -1; TRAIL sens C8: -6; SENP8 block-2: 12; SENP6 block: 15

How did C=CC[C@@H](C)CC(=O)C(CCCN=[N+]=[N-])SOOc1ccccc1 (some centres undefined) do in these assays?
SENP8 block-1: 5; SENP7 block: 8; TRAIL sens C8: 0; SENP8 block-2: 6; SENP6 block: 0

What do the screens show for `CCOC(=O)[C@]12Cc3c(cc(OC)c(OC)c3OC)[C@H]1N(C(C)C)C(=O)c1ccccc12`?
TRAIL sens C8: 5; SENP8 block-2: 5

Results for C=C(CO)CC1CC(O)[C@]2(C)OC3CC4OC5C[C@]6(C)O[C@]7(C)CCC8OC9C[C@]%10(C)OC%11C(C)=CC(=O)OC%11CC%10OC9C[C@@H](C)C8OC7CC6O[C@]5(C)C/C=C\C4OC3CC2O1 (some centres undefined) ?
SENP8 block-1: -6; SENP7 block: 12; PPC-1+TRAIL kill: 7; TRAIL sens C8: 8; SENP8 block-2: 31; SENP6 block: -5

Results for Cc1ncc([N+](=O)[O-])n1CCOC(N)=O ?
SENP8 block-1: -1; SENP7 block: 1; PPC-1+TRAIL kill: 5; TRAIL sens C8: -5; SENP8 block-2: 17; SENP6 block: -4

Results for CC[C@@]1(O)C(=O)OCc2c1cc1n(c2=O)Cc2cc3ccccc3nc2-1 ?
PPC-1+TRAIL kill: 49

Results for NNCc1cccc(O)c1 ?
SENP8 block-1: 72*; SENP7 block: 56*; PPC-1+TRAIL kill: 2; TRAIL sens C8: 6; SENP8 block-2: 7; SENP6 block: 81*; SENP8 conf: 18; SENP6 confirm: 20; SENP7 conf: 55*; Casp3 SENP sel: 52*; Luc interf: 73*

Results for CC(C)C[C@H]1C(=O)N2CCCC2[C@]2(O)O[C@](NC(=O)[C@@H]3C=C4c5cccc6[nH]cc(c56)CC4N(C)C3)(C(C)C)C(=O)N12 (some centres undefined) ?
SENP8 block-1: 42; SENP7 block: 33; PPC-1+TRAIL kill: 14; TRAIL sens C8: -10; SENP8 block-2: -389; SENP6 block: 54*; SENP8 conf: 17; SENP6 confirm: 30; SENP7 conf: 10; Casp3 SENP sel: 6; Luc interf: -2

How did CCC(=O)c1ccc(OC)c(OC)c1 do in these assays?
SENP8 block-1: -5; SENP7 block: 12; PPC-1+TRAIL kill: 8; TRAIL sens C8: -6; SENP8 block-2: -7; SENP6 block: -19

Results for CCCCn1c(N)c(C(=O)NCc2cccs2)c2nc3ccccc3nc21 ?
SENP8 block-1: 93*; SENP7 block: 38; PPC-1+TRAIL kill: 24; TRAIL sens C8: -4; SENP8 block-2: -257; SENP6 block: 88*; SENP8 conf: 10; SENP6 confirm: 18; SENP7 conf: 17; Casp3 SENP sel: 2; Luc interf: 2

How did COC(=O)C1=C(c2cccc(C#N)c2)C[C@@H]2CC[C@H]1N2C(=O)NCc1ccco1 do in these assays?
SENP8 block-1: 0; SENP7 block: 4; TRAIL sens C8: 1; SENP8 block-2: 1; SENP6 block: 3

How did Cc1ccc2nc(-c3ccc(CN4CCC(n5c(=O)[nH]c6ccccc65)CC4)cc3)c(-c3ccccc3)nc2c1 do in these assays?
TRAIL sens C8: 28; SENP8 block-2: -90

Results for O=c1cccc2n1CC1CNCC2C1 (centres undefined) ?
SENP8 block-1: 3; SENP7 block: -1; TRAIL sens C8: -12; SENP8 block-2: 6; SENP6 block: 6

Results for C[C@]12CCC3C(CC[C@H]4C[C@H](O)[C@H](O)C[C@]34C)C1CC[C@@H]2O (some centres undefined) ?
TRAIL sens C8: 3; SENP8 block-2: 7

How did COc1ccc(CN2CCNCC2)cc1 do in these assays?
SENP8 block-1: -6; SENP7 block: -8; TRAIL sens C8: -12; SENP8 block-2: 10; SENP6 block: -6

How did Nc1c(C(=O)NCCCc2ccccc2)c2nc3ccccc3nc2n1Cc1cccs1 do in these assays?
SENP8 block-1: 46; SENP7 block: 35; PPC-1+TRAIL kill: 46; TRAIL sens C8: 1; SENP8 block-2: -285; SENP6 block: 60*; SENP8 conf: -18; SENP6 confirm: 11; SENP7 conf: 0; Casp3 SENP sel: -5; Luc interf: -6

What do the screens show for `CC(C)[C@H]1C(=O)N2CCC[C@H]2[C@]2(O)O[C@](NC(=O)[C@@H]3C=C4c5cccc6[nH]cc(c56)C[C@H]4N(C)C3)(C(C)C)C(=O)N12`?
SENP8 block-1: 43; SENP7 block: 40; PPC-1+TRAIL kill: 33; TRAIL sens C8: -2; SENP8 block-2: -379; SENP6 block: 52*; SENP8 conf: -11; SENP6 confirm: 4; SENP7 conf: -7; Casp3 SENP sel: -2; Luc interf: -8

What do the screens show for `O=NN(CCF)C(=O)NC1CCC(=O)NC1=O` (centres undefined)?
TRAIL sens C8: 1; SENP8 block-2: 25
